Source: PubChem BioAssay (NCATS)
Where “and” joins values, the source holds several entries; their conditions need not be identical. Identical values can stand only once. Inconclusive results are not listed. A call without a number means that no potency is given here. Unmarked numbers belong to inactive results. Calls of active or inactive are those of the source. Calls come from the whole dose curve; as a rule, active = well fitted curve in the direction sought with a large enough effect; inconclusive = small, poorly fitted or top-dose-only effect, or another doubt; inactive = no such curve, though single readings can be large; an effect the other way counts as inactive or inconclusive.

Experiments:
[1] = target: Cellular tumor antigen p53 (Homo sapiens) (UniProt P04637); assay: Primary qHTS for small molecule compounds that upregulate eGFP-tagged delta133p53alpha (in N-terminal) cells. (AID 2060322); conditions: NCI-H358 eGFP-delta133p53alpha fluorescence, 24 h; activation: stronger effect = higher value; note: nearly all actives have a fitted effect of over 75% in size; note: potency is the fitted concentration of half-maximal effect
In short: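 NCI-H358 cells pre-induced 24 h with 10 ng/ml doxycycline to express N-terminal eGFP-delta133p53alpha, then dosed 24 h at 37C without doxycycline; fixed, Hoechst-stained, GFP intensity by laser scanning cytometry, normalized to DMSO (0%) and 57.5 uM 5-azacytidine (100%).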

[2] = target: Aldehyde dehydrogenase, mitochondrial (Homo sapiens) (UniProt P05091); assay: qHTS for Inhibitors of the Aldehyde Dehydrogenase Family (ALDH2) Primary screen (AID 2061308); conditions: ALDH2 enzyme inhibition qHTS, 1536-well; series mostly up to 56 µM; note: nearly all actives have a fitted effect of over 55% in size
[3] = target: Retinaldehyde dehydrogenase 3 (Homo sapiens) (UniProt P47895); assay: qHTS for Inhibitors of the Aldehyde Dehydrogenase Family (ALDH1A3) Primary screen (AID 2061315); conditions: ALDH inhibition qHTS; series mostly up to 56 µM
[4] = BET inhibitor-based combinations targeting novel dependencies in MECOM-rearranged (r) AML: OCI-AML3 cell line (AID 2202232); conditions: CellTiter-Glo luminescence, 48 h; Potency: OCI-AML3 viability; series mostly up to 46 µM; note: nearly all actives have a fitted effect of over 35% in size; note: potency is the fitted concentration of half-maximal effect
In short: (§1)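 Viability of cells (500 per well) is scored by luminescent CellTiter-Glo at 48 hr post-dosing. Eleven-point titrations are normalized to DMSO and empty controls and reduced to AUC values.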

[5] = BET inhibitor-based combinations targeting novel dependencies in MECOM-rearranged (r) AML: UCSD-AML1 cell line (AID 2202235); conditions: UCSD-AML1 AML cells viability, CellTiter-Glo, 48 h; series mostly up to 46 µM; note: nearly all actives have a fitted effect of over 40% in size; note: potency is the fitted concentration of half-maximal effect
In short: (§2)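 Using pin-tool transfer, drugs were added in 11 doses to cells (500/well), incubated 48 hr, and assessed with CellTiter-Glo. Z-AUC is a mean-centring transformation applied separately to each screened line.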

[6] = BET inhibitor-based combinations targeting novel dependencies in MECOM-rearranged (r) AML: AML-194 cell line (AID 2202237; note: nearly all actives have a fitted effect of over 40% in size; note: potency is the fitted concentration of half-maximal effect); conditions: AML-194 (MECOM-r AML) viability, CellTiter-Glo, 48 h; series mostly up to 46 µM
In short: as §1

[7] = BET inhibitor-based combinations targeting novel dependencies in MECOM-rearranged (r) AML: MV-4-11 cell line (AID 2202233); conditions: MV-4-11 AML viability, CellTiter-Glo luminescence, 48 h; series mostly up to 46 µM; note: nearly all actives have a fitted effect of over 45% in size; note: potency is the fitted concentration of half-maximal effect
In short: as §2

[8] = BET inhibitor-based combinations targeting novel dependencies in MECOM-rearranged (r) AML: HNT-34 cell line (AID 2202234); conditions: HNT-34 AML viability, CellTiter-Glo luminescence, 48 h; series mostly up to 46 µM; note: nearly all actives have a fitted effect of over 35% in size; note: potency is the fitted concentration of half-maximal effect
In short: as §2

[9] = BET inhibitor-based combinations targeting novel dependencies in MECOM-rearranged (r) AML: AML-191 cell line (AID 2202236; note: nearly all actives have a fitted effect of over 35% in size; note: potency is the fitted concentration of half-maximal effect); conditions: AML-191 viability, CellTiter-Glo luminescence, 48 h; series mostly up to 46 µM
In short: as §1

Cellular tumor antigen p53 (Homo sapiens), sequence (P04637 whole entry, looked up): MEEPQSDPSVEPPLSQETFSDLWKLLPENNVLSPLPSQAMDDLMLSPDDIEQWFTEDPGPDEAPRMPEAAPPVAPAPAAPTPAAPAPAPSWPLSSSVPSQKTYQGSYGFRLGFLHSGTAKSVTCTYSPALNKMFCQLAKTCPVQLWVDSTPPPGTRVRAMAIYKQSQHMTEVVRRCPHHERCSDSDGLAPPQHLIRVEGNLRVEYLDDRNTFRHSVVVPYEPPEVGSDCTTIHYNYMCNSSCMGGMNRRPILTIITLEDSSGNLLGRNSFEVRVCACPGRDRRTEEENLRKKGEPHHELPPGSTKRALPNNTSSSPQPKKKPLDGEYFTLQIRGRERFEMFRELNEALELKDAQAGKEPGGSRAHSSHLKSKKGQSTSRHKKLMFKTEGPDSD

Row | Compound | activation [1] | Potency [2] | Potency [3] | Potency [4] | Potency [5] | Potency [6] | Potency [7] | Potency [8] | Potency [9] | Potency [1]
1 | Cc1cccc(Nc2nc(-c3ccncc3)cs2)c1 | 11.1% and -1.43% | inactive | inactive | inactive | inactive | inactive | – | – | – | –
2 | Nc1ncnc2c1c(-c1cccc(OCc3ccccc3)c1)cn2C1CC(CN2CCCC2)C1 (stereo unspecified) | 31.8% | inactive | inactive | – | – | – | 2.63 µM (active) | 18.6 µM (active) | 20.9 µM (active) | –
3 | COc1ccc(-c2c(-c3ccc(O)cc3O)n[nH]c2C)cc1 | -3.77% | inactive | inactive | inactive | inactive | inactive | inactive | – | inactive | –
4 | CC(C)(O)c1cc2nc(-c3cnc(N)nc3)nc(N3CCOCC3)c2s1 | 18.8% | inactive | inactive | 1.32 µM (active) | 0.332 µM (active) | – | – | 1.86 µM (active) | – | –
5 | COCCOc1ccc2c(c1)ncn2-c1ccc2cccc(N3CCC(N)CC3)c2n1 | – | inactive | inactive | 9.34 µM (active) | 5.25 µM (active) | – | – | 7.42 µM (active) | – | 16.9 µM (active)
6 | CNC(=O)c1ccc(C)c(-n2c(C)cc(OCc3ccc(F)cc3F)c(Br)c2=O)c1 | 30.3% and -12.5% | inactive | inactive | inactive | inactive | inactive | – | – | – | –
7 | COc1cc(Nc2ncc3c(n2)-c2ccc(Cl)cc2C(c2c(F)cccc2OC)=NC3)ccc1C(=O)O | 85.9% | inactive | inactive | – | 0.059 µM (active) | – | 0.0833 µM (active) | – | – | –
8 | CC(C)(O)CCc1ccc(OCc2cc(-c3cccc(OC(F)F)c3)c3ncccc3c2)cc1 | 8.96% | inactive | inactive | – | inactive | – | 18.6 µM (active) | – | – | –
9 | CC(C)Nc1cc(C(F)(F)F)cc2nc(NC(=O)c3cccnc3)nn12 | -46.7% and -1.43% | inactive | inactive | – | inactive | inactive | inactive | – | inactive | –
10 | COc1ccc(C2(C#N)CCC(C(=O)O)CC2)cc1OC1CCCC1 (stereo unspecified) | -6.96% and -15.7% | inactive | inactive | – | inactive | inactive | – | inactive | inactive | –
11 | Nc1ccn([C@@H]2C(F)=C(CO)[C@@H](O)[C@H]2O)c(=O)n1 | 0.893% and -30.2% | inactive | inactive | – | 0.662 µM (active) | – | 0.235 µM (active) | – | – | –
12 | CC1CCC(C(=O)N(c2cc(C#CC(C)(C)C)sc2C(=O)O)C2CCC(O)CC2)CC1 (stereo unspecified) | -32.4% and -8.93% | inactive | inactive | – | – | inactive | 20.9 µM (active) | – | 18.6 µM (active) | –
13 | N#Cc1c(C2CCNCC2)cc(-c2c(O)cccc2OCC2CC2)nc1N | -1.56% | inactive | inactive | – | – | – | – | 23.5 µM (active) | 26.3 µM (active) | –
14 | COc1cc2nccc(Oc3ccc(NC(=O)Nc4cc(C)on4)c(Cl)c3)c2cc1OC | – | inactive | inactive | – | 16.6 µM (active) | 6.61 µM (active) | 1.05 µM (active) | – | 7.42 µM (active) | 30.6 µM (active) and 21.3 µM (active)
15 | CC(C)(N)c1ccc(-c2nc3ccccc3nc2-c2ccccc2)cc1 | 25% | inactive | inactive | – | – | – | – | – | 20.9 µM (active) | –
16 | CCN(CCO)CCCOc1ccc2c(Nc3cc(CC(=O)Nc4cccc(F)c4)[nH]n3)ncnc2c1 | -6.72% and 29.5% | inactive | inactive | – | – | – | 0.0525 µM (active) | – | 0.0934 µM (active) | –
17 | CC(C)[C@](O)(c1ccc2cc(OC(F)F)c(OC(F)F)cc2c1)c1cn[nH]n1 | 12.3% | inactive | inactive | – | inactive | – | – | 18.6 µM (active) | – | –
18 | CC(C)(O)CNc1nc(Nc2ccnc(C(F)(F)F)c2)nc(-c2cccc(C(F)(F)F)n2)n1 | -5% and -21.6% | inactive | inactive | – | inactive | – | – | – | – | –
19 | N#Cc1cccc(-c2c[nH]c3ncnc(N4CCOCC4)c23)c1 | -5.36% | inactive | inactive | – | inactive | inactive | – | – | 18.6 µM (active) | –
20 | Cc1cc(SCc2sc(-c3ccc(C(F)(F)F)cc3)nc2C)ccc1OCC(=O)O | -4.33% | inactive | inactive | – | inactive | inactive | – | – | inactive | –
21 | CC(C)(CNC(=O)c1cccc(-c2noc(C(F)(F)F)n2)c1)c1coc(-c2ccccc2)n1 | -0.477% | inactive | inactive | – | inactive | – | 23.5 µM (active) | – | 11.8 µM (active) | –
